Bioassay records (PubChem)
DT40 TDP1 CPT – qHTS for Inhibitors of human tyrosyl-DNA phosphodiesterase 1 (TDP1): qHTS in cells in presence of CPT. chicken DT40 Tdp1-/-;hTDP1 cells + 20 nM CPT, ATP luminescence, 48 h. Potency, µM (highest dose often 46.2 µM), for inactives: at the highest dose activity change, negative = growth inhibition, hits mostly inhibitors. 420,000 tested, 12% active. AID 686979, 2013; also: nearly all actives have a fitted effect of over 55% in size
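Chicken DT40 Tdp1-/- cells complemented with human TDP1, 400 cells/well, exposed to compounds plus 20 nM camptothecin for at least 48 h at 37 C; viability read as ATP content by CellTiter-Glo luminescence.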
12-LOX inh – Primary qHTS assay for inhibitors of human arachidonate 12S-lipoxygenase (ALOX12): Round 2; Polyunsaturated fatty acid lipoxygenase ALOX12 (Homo sapiens), P18054; purified 12hLO, xylenol orange hydroperoxide absorbance; Potency, µM (titrated, usually from 108 µM), inactives show at the top dose activity change, negative = inhibition, hits mostly inhibitors; 580,000 tested, 1.1% active; AID 1671190, 2021
Target sequence (P18054 whole entry, looked up): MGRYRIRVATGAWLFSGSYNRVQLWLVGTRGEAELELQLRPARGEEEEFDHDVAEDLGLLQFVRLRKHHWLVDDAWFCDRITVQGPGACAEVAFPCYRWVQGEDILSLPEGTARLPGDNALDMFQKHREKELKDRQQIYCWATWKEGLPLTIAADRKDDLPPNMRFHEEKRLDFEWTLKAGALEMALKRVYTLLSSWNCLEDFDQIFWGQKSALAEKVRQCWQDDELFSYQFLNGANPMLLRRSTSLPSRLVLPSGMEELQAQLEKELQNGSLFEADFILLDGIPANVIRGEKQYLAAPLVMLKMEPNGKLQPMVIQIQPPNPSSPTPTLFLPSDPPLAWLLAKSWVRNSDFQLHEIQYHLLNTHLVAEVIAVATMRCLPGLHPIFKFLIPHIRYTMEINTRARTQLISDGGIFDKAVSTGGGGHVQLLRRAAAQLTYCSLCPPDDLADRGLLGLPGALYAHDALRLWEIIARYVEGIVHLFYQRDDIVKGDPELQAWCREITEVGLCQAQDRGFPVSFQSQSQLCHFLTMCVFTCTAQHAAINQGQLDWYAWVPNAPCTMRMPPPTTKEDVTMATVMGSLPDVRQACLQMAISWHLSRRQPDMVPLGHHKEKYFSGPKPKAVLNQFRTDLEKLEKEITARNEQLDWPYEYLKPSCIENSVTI
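Purified human 12hLO at 150 nM in 25 mM Hepes, 0.01% Triton X-100, pH 7.0, preincubated 15 min at room temperature with compound. Reaction started with 40 uM arachidonic acid, 30 min at room temperature. Hydroperoxide measured by Fe-xylenol orange, 573/405 nm absorbance ratio.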
ELG1 repair inh – qHTS screen for small molecules that inhibit ELG1-dependent DNA repair in human embryonic kidney (HEK293T) cells expressing luciferase-tagged ELG1. HEK293T ELG1-luciferase reporter, luminescence, 16 h; DNA damage induced by 5-fluorouridine. Potency, µM (series often up to 46.1 µM), without a hit: at the top dose activity change, negative = inhibition, hits mostly inhibitors. 330,000 tested, 2.3% active. AID 504467, 2011; also: nearly all actives have a fitted effect of over 55% in size
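Quantitative HTS, concentration-response format. 2,000 cells/well co-treated with 5-fluorouridine and compound, 16 hr in 5% CO2 at 37 °C; ONE-Glo luminescence read after 30 min.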
RORgamma inh – qHTS for inhibitors of ROR gamma transcriptional activity | Drosophila S2 Gal4-RORgamma UAS-luciferase reporter, 20 h | Potency, µM (series often up to 53.6 µM), without a hit: at the highest dose activity change, negative = inhibition, hits mostly inhibitors | 310,000 tested, 5.4% active | AID 2551, 2010; also: nearly all actives have a fitted effect of over 60% in size
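A Gal4/UAS one-hybrid system in insect cells: metallothionein-promoter Gal4–ROR gamma fusion plus Photinus luciferase reporter. Copper sulfate 700 uM final, 20 hr ambient incubation, luminescent detection after 10 min with reagent.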
Gal4-VP16 FLuc – VP16 counterscreen qHTS for inhibitors of ROR gamma transcriptional activity | Potency, µM (titrated, usually from 53.6 µM), for the others: at the top dose activity, negative = inhibition, usual class: inhibitors | AID 2546, 2010 | 310,000 tested, 3.5% active | Drosophila S2 Gal4-VP16 UAS-luciferase, luminescence, 20 h;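 also: Gal4-VP16 expression switched on by copper sulfate through the metallothionein promoter; nearly all actives have a fitted effect of over 50% in size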
TDP1 cell noCPT – qHTS for Inhibitors of human tyrosyl-DNA phosphodiesterase 1 (TDP1): qHTS in cells in absence of CPT. 420,000 tested, 15% active. DT40 Tdp1-/- hTDP1 cells, no CPT, ATP luminescence, 48 h. AID 686978, 2013. Potency, µM (titrated, usually from 46.2 µM), inactives show at the highest dose activity change, negative = growth inhibition, usual class: inhibitors; also: nearly all actives have a fitted effect of over 55% in size
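Luminescent ATP content (CellTiter-Glo) served as the growth readout. Knockout chicken DT40 cells expressing human TDP1 were exposed to compounds without camptothecin for a minimum 48 hr at 37 °C.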
Starred values were filed as active, the others as inactive; u = inconclusive; x = not tested or not shown. Most compounds without a hit are left out; they make up all but 15% or so of the library. Calls follow the shape of the dose curve; as a rule, active = well fitted curve in the direction sought with a large enough effect; inconclusive = small, poorly fitted or top-dose-only effect, or another doubt; inactive = no such curve, though single readings can be large; an effect the other way counts as inactive or inconclusive. % is scaled to controls: 0 for no effect and ±100 for the full control effect; potency is read from the fitted curve at half-maximal effect.

SMILES | DT40 TDP1 CPT | 12-LOX inh | ELG1 repair inh | RORgamma inh | Gal4-VP16 FLuc | TDP1 cell noCPT
COCCCNC(=O)C(C#N)c1nc2ccccc2nc1N1CCCC1 (configuration not stated) | -20% | 7% | 21µM* | 2% | -19% | -29%
CCOC(=O)c1cc(S(=O)(=O)N2CCN(c3ccccc3)CC2)[nH]n1 | u | -21% | x | x | x | u
COc1cc(C(=O)O/N=C2/C=C(C)C(=O)C=C2C)cc(OC)c1OC | 8.2µM* | -5% | 12% | -38% | -14% | 2.1µM*
Cc1ccc(C)c(S(=O)(=O)Nc2nc3ccccc3nc2Nc2ccc(C(=O)O)cc2)c1 | x | -27% | x | x | x | x
CC1=C(C(=O)Nc2cccc(C(F)(F)F)c2)C2(CCCCC2)OC1=O | u | -22% | x | x | x | 16µM*
CC(C)(O)CCc1cccc(C(=O)N(Cc2ccc3c(c2)OCO3)C2CC2)c1 | x | 1% | x | x | x | x
C[C@H](CO)N1C[C@H](C)[C@@H](CN(C)Cc2ccccc2)Oc2ccc(NC(=O)CCCCCC(=O)Nc3ccccc3N)cc2C1=O | u | 5% | u | x | x | u
Cc1ccc2c(Cl)cc(Cl)c(OCC(=O)Nc3cccc(S(N)(=O)=O)c3)c2n1 | -11% | -4% | u | 14µM* | u | -18%
C=C(C)CN1CCN(c2nc3c(c(=O)[nH]c(=O)n3C)n2Cc2ccccc2Cl)CC1 | x | -5% | x | x | x | x
Cc1nc(CCN2C(=O)c3ccccc3C2=O)n[nH]1 | u | 71% | 11% | 17% | 13% | 23µM*
COc1cccc(OC)c1C(=O)Nc1c(NC2CCCCC2)c2ccccc2oc1=O | x | 5% | x | x | x | x
CCOc1cccc(CN2C[C@@H]3C(=O)N(CCN4CCc5ccccc5C4)C(=O)[C@@H]3C2)c1 | x | -4% | x | x | x | x
CC(C)c1ccc(-c2nonc2NC(=O)c2cc(=O)c3ccc(Br)cc3o2)cc1 | x | 3% | x | x | x | x
CC(=O)NC(=S)Nc1cccc2ccc(C)nc12 | 6% | 179% | 3% | 2.8µM* | 13µM* | -10%
CCOc1ccc(OCC(O)CN2CCN(c3ccc(C(F)(F)F)cn3)CC2)cc1 (configuration not stated) | x | 16% | x | x | x | x
COCC(=O)Nc1c(C(=O)Nc2ccc3c(c2)OCCO3)oc2ccccc12 | -21% | -10% | u | u | -19% | u
Cc1ccc(C2=NNC(c3ccc(Cl)cc3)=Nc3ccccc32)o1 | 13µM* | -21% | -22% | u | -92% | 12µM*
CCCC(=O)c1cc(O)c(O)cc1O | u | 1.6µM* | x | -25% | 6% | 17µM*
CC1Cc2cc(S(=O)(=O)NCc3ccccc3)ccc2N1C(=O)C1CC1 (configuration not stated) | u | -6% | -5% | 7% | u | u
COc1ccccc1N1CCN(C(=O)c2c3c(nc4ccccc24)C(=O)N(C2CCCCC2)C3)CC1 | 13µM* | u | x | x | x | 21µM*
CC(C)CCNC(=O)C1CCN(S(=O)(=O)c2ccc3c(c2)CCC(=O)N3)CC1 | 2% | -7% | -2% | -22% | 3% | -8%
C/C(CC(=O)Nc1ccc(N(C)C)cc1)=N\NC(=O)c1ccc([N+](=O)[O-])cc1Cl | u | 0% | 3% | u | u | 21µM*
COc1cccc(NC(=O)CN(C)C(=O)COc2ccccc2Cc2ccccc2)c1 | u | 448% | u | x | x | 29µM*
